The whole screen tested about 5,500 compounds, of which about 2,000 (36%) were called active. Roughly 18% stayed inconclusive and do not appear here. Cut-off read from the data, not from the text of the source: active = normalized growth mostly below about 0.91 (no sharp cut-off); inconclusive = no clear call, values can overlap the other calls; inactive = mostly above about 0.92. The list shows a part of the results.
Test: chemical genetic growth profiling, strain panel (AID 1159580);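 note: tested at 20 µM; growth read once vehicle control cultures reached saturation at 30 °C; 1 = growth at the plate median or of vehicle wells; lower values mean less growth of the strain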
Settings: S. cerevisiae deletion strains, growth OD

Measured: normalized growth

CCC(C)C(=O)c1c(O)c(C)c2oc3c(C)c(O)c(C(=O)C(C)CC)c(O)c3c2c1O (centres undefined)
active: locus YDL185W, strain tfp1, active compounds read low 0.895 | locus YDR137W, strain rgp1, active compounds read low 0.813 | locus YGL086W, strain mad1, active compounds read low 1.12 [resistant] | locus YJL187C, strain SWE1 (second series), active compounds read low 0.767
inactive: locus YAL021C, strain ccr4, active compounds read low 0.972 | locus YAL026C, strain drs2, active compounds read low 0.982 | locus YAL030W, strain snc1, active compounds read low 0.983 | locus YBL061C, strain skt5, active compounds read low 0.98 | locus YBR009C, strain hhf1, active compounds read low 0.977 | locus YBR021W, strain FUR4, active compounds read low 1.05 | locus YBR023C, strain chs3, active compounds read low 0.971 | locus YBR171W, strain sec66, active compounds read low 0.995 | locus YBR229C, strain ROT2, active compounds read low 0.996 | locus YBR231C, strain swc5, active compounds read low 0.925 | locus YBR279W, strain paf1, active compounds read low 0.988 | locus YCL011C, strain gbp2, active compounds read low 0.98 | locus YCL016C, strain dcc1, active compounds read low 0.973 | locus YCL029C, strain bik1, active compounds read low 0.943 | locus YCL069W, strain vba3, active compounds read low 1 | locus YCR088W, strain abp1, active compounds read low 0.997 | locus YDL005C, strain med2, active compounds read low 0.979 | locus YDL035C, strain GPR1, active compounds read low 0.953 | locus YDL040C, strain nat1, active compounds read low 0.994 | locus YDL074C, strain BRE1, active compounds read low 0.949 | locus YDL101C, strain DUN1, active compounds read low 0.959 | locus YDL134C, strain PPH21, active compounds read low 0.977 | locus YDL192W, strain arf1, active compounds read low 0.976 | locus YDR001C, strain nth1, active compounds read low 1.01 | locus YDR069C, strain doa4, active compounds read low 0.919 | locus YDR101C, strain arx1, active compounds read low 0.987 | locus YDR150W, strain NUM1, active compounds read low 0.966 | locus YDR159W, strain sac3, active compounds read low 0.965 | locus YDR162C, strain NBP2, active compounds read low 0.997 | locus YDR195W, strain ref2 0.977 | locus YDR297W, strain sur2, active compounds read low 0.989 | locus YDR318W, strain mcm21, active compounds read low 0.967 | locus YDR334W, strain swr1, active compounds read low 1 | locus YDR335W, strain msn5, active compounds read low 0.997 | locus YDR388W, active compounds read low 0.961 | locus YDR392W, strain spt3, active compounds read low 0.921 | locus YDR502C, strain sam2, active compounds read low 0.935 | locus YEL003W, strain gim4, active compounds read low 0.983 | locus YEL037C, strain rad23, active compounds read low 1.01 | locus YEL061C, strain CIN8 (second series), active compounds read low 1 | locus YEL061C, strain CIN8, active compounds read low 0.97 | locus YER015W, strain faa2, active compounds read low 0.983 | locus YER016W, strain bim1, active compounds read low 0.996 | locus YER110C, active compounds read low 0.975 | locus YER111C, strain swi4, active compounds read low 0.984 | locus YER155C, strain BEM2 (second series), active compounds read low 0.934 | locus YER155C, strain BEM2, active compounds read low 1.02 | locus YER167W, strain BCK2, active compounds read low 0.956 | locus YFR010W, strain ubp6, active compounds read low 0.978 | locus YGL078C, strain dbp3, active compounds read low 0.987 | locus YGL167C, strain pmr1, active compounds read low 1 | locus YGL173C, strain kem1, active compounds read low 0.97 | locus YGL227W, strain vid30, active compounds read low 1 | locus YGL240W, strain doc1, active compounds read low 0.949 | locus YGL248W, strain PDE1, active compounds read low 0.984 | locus YGL253W, strain hxk2, active compounds read low 1 | locus YGR135W, strain pre9, active compounds read low 0.941 | locus YGR252W, strain gcn5, active compounds read low 1.09 | locus YHR013C, strain ard1, active compounds read low 0.969 | locus YHR027C, strain rpn1, active compounds read low 0.998 | locus YHR030C, strain SLT2, active compounds read low 0.964 | locus YHR079C, strain IRE1 (second series), active compounds read low 0.979 | locus YHR094C, strain hxt1, active compounds read low 0.999 | locus YHR129C, strain ARP1, active compounds read low 0.952 | locus YHR142W, strain chs7, active compounds read low 1.02 | locus YHR200W, strain rpn10, active compounds read low 0.988 | locus YIL066C, strain RNR3, active compounds read low 0.943 | locus YIL073C, strain SPO22, active compounds read low 1.01 | locus YIL125W, strain kgd1, active compounds read low 0.997 | locus YIR030C, strain dcg1, active compounds read low 0.978 | locus YJL092W, strain hpr5, active compounds read low 1 | locus YJL095W, strain BCK1 (second series), active compounds read low 0.985 | locus YJL095W, strain BCK1, active compounds read low 0.882 | locus YJL115W, strain asf1, active compounds read low 1.01 | locus YJL129C, strain trk1, active compounds read low 1.02 | locus YJL134W, strain LCB3, active compounds read low 0.978 | locus YJL154C, strain vps35, active compounds read low 1.01 | locus YJL164C, strain tpk1, active compounds read low 0.977 | locus YJL166W, strain qcr8, active compounds read low 0.983 | locus YJL168C, strain set2, active compounds read low 0.983

— PubChem BioAssay AID1159580 (chemical genetic matrix, 2015)
